Bioassay records deposited in PubChem by National Center for Advancing Translational Sciences (NCATS).
GCN5L2 inh: qHTS Assay for Inhibitors of GCN5L2; AID 504327, 2011; GCN5L2 HAT assay, ThioGlo1 CoA-SH fluorescence; 0.21% of 390,000 active; Potency, µM (doses to about 58.9 µM), inactives show top-dose activity change, negative = inhibition, usual class: inhibitors
Target sequence (Q92830 whole entry, looked up): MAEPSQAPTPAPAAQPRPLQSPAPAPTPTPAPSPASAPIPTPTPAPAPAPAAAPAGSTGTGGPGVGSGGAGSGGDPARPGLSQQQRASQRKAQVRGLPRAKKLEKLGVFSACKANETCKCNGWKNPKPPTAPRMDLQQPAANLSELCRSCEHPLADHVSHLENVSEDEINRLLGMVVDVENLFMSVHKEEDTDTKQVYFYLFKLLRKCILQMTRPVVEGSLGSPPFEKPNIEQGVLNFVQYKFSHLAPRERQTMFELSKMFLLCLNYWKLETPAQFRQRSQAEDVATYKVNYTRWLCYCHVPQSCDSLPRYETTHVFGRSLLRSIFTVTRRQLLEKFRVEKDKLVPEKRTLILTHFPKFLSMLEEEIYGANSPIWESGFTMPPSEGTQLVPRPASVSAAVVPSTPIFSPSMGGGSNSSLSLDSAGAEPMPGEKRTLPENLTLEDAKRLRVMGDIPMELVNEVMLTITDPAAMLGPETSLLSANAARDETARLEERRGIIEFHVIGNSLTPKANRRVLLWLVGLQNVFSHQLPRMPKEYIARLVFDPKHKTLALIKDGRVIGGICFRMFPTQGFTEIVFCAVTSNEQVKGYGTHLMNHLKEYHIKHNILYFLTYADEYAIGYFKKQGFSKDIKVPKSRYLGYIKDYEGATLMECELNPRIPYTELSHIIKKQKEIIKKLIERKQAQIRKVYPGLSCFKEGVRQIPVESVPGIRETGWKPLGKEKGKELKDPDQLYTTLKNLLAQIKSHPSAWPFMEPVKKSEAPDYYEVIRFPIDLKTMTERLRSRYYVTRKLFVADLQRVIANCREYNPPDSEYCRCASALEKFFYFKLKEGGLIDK
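ThioGlo1-coupled HAT assay: 20nM GCN5L2, 70uM acetyl-CoA, 75uM H3(1-25) peptide, pH 7.5. Fluorescence read at 340/540nm at start and after 20 min at room temperature.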
PLK1 PBD block: qHTS for Inhibitors of PLK1-PDB (polo-like kinase 1 - polo-box domain): Primary Screen. AID 720504, 2013. Potency, µM, for the others: max response, negative = inhibition, most hits filed as inhibitors. Serine/threonine-protein kinase PLK1 (Homo sapiens), P53350. 2.8% of 360,000 active. Plk1 PBD binding of FITC phosphopeptide, fluorescence polarization; also: series mostly up to about 57 µM; nearly all actives have a fitted effect of over 65% in size
ALOX12 inh: Primary qHTS assay for inhibitors of human arachidonate 12S-lipoxygenase (ALOX12): Round 2; Polyunsaturated fatty acid lipoxygenase ALOX12 (Homo sapiens), P18054; purified 12hLO, xylenol orange hydroperoxide absorbance; Potency, µM (top dose mostly 108 µM), for inactives: at the top dose activity change, negative = inhibition, most hits filed as inhibitors; 1.1% of 580,000 active
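Hydroperoxide product was detected by ferrous iron/xylenol orange as the 573 to 405 nm absorbance ratio. Arachidonic acid at 40 uM (final) was turned over for 30 min at room temperature by 150 nM human 12hLO, pH 7.0 Hepes buffer, after 15 min compound preincubation.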
VDR inh: Inhibitors of the vitamin D receptor (VDR): qHTS; Vitamin D3 receptor (Homo sapiens), P11473; VDR-SRC2-3 peptide fluorescence polarization, 2 h; Potency, µM, inactives show max response, negative = inhibition, most hits filed as inhibitors; 0.93% of 400,000 active
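Fluorescence polarization assay of small-molecule disruption of VDR binding to coregulator peptide SRC2-3. Compounds and controls pin-transferred, then read after 2 h incubation at ambient room temperature.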
* hit, by the source's call; ? = inconclusive; . = no result shown; ! = not active in a repeat; [ ] = remark or other dose. The list is not random: actives were taken first. Their share in the collection is about 3%. Calls follow the shape of the dose curve; as a rule, active = well fitted curve in the direction sought with a large enough effect; inconclusive = small, poorly fitted or top-dose-only effect, or another doubt; inactive = no such curve, though single readings can be large; an effect the other way counts as inactive or inconclusive. % is scaled to controls: 0 for no effect and ±100 for the full control effect; potency is read from the fitted curve at half-maximal effect.

SMILES	GCN5L2 inh	PLK1 PBD block	ALOX12 inh	VDR inh
COc1ccccc1/C=C/CN1CCC(n2nccc2NC(=O)C2CC2)CC1	-3.9%	0.5%	28.2µM*	-2.9%
CCC1(c2ccccc2)NC(=S)N(c2ccc(C)cc2)N1 (stereo unspecified)	?	-16.2%	?	?
Cn1c(CCC(=O)Nc2cc(S(C)(=O)=O)ccc2Cl)nc2cc(S(=O)(=O)N3CCOCC3)ccc21	?	?	44.7µM*	-12.0%
Cc1ccc(CNC(=S)Nc2ccc3c(c2)c(=O)n(C)n3Cc2cccc(C(F)(F)F)c2)cc1	.	?	17.8µM*	.
O=S(=O)(Cc1ccccc1)NCc1cccc(CNS(=O)(=O)Cc2ccccc2)c1	.	.	35.5µM*	.
C#CCSc1nncn1C(=O)/C=C/c1ccccc1	-29.2%	23.8µM*	.	?
CCCC(C)c1nnc(NC(=O)CCS(=O)(=O)Cc2ccccc2)s1 (stereo unspecified)	-15.1%	13.4µM*	?	?
O=C(OCn1ncc(Br)c(Br)c1=O)c1ccc(F)cc1	-4.1%	9.47µM*	.	25.1µM*
COc1ccc(C(=O)NC(=S)N(Cc2ccccc2)Cc2ccccc2)cc1	-23.3%	-10.8%	35.5µM*	-12.0%
Cn1cccc1/C=N/n1c(-c2ccccc2)n[nH]c1=S	-8.6%	?	?	21.0%
Cc1c(N(C)S(=O)(=O)c2cccc(C(=O)NCC3CCCO3)c2)c(=O)n(-c2ccccc2)n1C (stereo unspecified)	-4.8%	-7.8%	-3.7%	12.6%
COC(=O)c1cc(Br)ccc1O	.	.	15.9%	.
O=C(NC1c2ccccc2-c2ccccc21)N1CCCCC1	-6.8%	5.0%	24.8%	-0.6%
Cc1ccccc1-c1cncnc1Nc1ccc(F)cc1	-17.7%	.	-14.2%	-9.8%
CC1(C)CC(NC(=O)CC(=O)NC2CC(C)(C)NC(C)(C)C2)CC(C)(C)N1	.	.	-2.2%	.
O=C(COc1ccc(Cl)cc1Cl)NCCSc1ccc(Cl)cc1	-3.3%	2.99µM*	-4.2%	-13.2%
O=C(O)c1cc(-c2ccc(/C=C3\NC(=O)N(c4ccc(Cl)cc4)C3=O)o2)ccc1Cl	-6.2%	11.9µM*	?	-27.2%
O=C(Cn1ccccc1=O)Nc1ccc(Br)cc1F	.	.	-26.4%	.
Cc1cc(=O)oc2c(O)c(O)ccc12	?	?	-29.8%	70.8µM*!
O=C(O)COc1ccc2c(c1)O/C(=C\c1ccco1)C2=O	-16.5%	23.8µM*	0.0%	-1.0%
CCOC(=O)c1c(N)sc(C(O)(C(F)(F)F)C(F)(F)F)c1-c1ccccc1	-2.6%	26.7µM*	0.0%	?
COc1ccc(Nc2nc(-c3ccc(C)cc3)nc3ccccc23)c(OC)c1	-10.2%	.	-15.3%	16.8%
N#CCCN1CCN(CCC#N)C1=S	.	-0.1%	-5.2%	-8.5%
COc1ccc(C(=S)NC2CCCCC2)cc1	-8.7%	23.8µM*	?	89.1µM*
COC(=O)c1sc(-c2ccc(Cl)cc2)cc1NC(=O)/C=C/C(=O)O	-5.6%	-11.8%	0.0%	31.6µM*
SMILES	GCN5L2 inh	PLK1 PBD block	ALOX12 inh	VDR inh
COc1cccc([S+](=O)([O-])N2CCCC3(C2)C(=NC2CCCCC2)NC(=O)N3c2cc(F)cc(F)c2)c1 (stereo unspecified)	.	.	2.4%[6.33 µM]	.
CCOCCCNC(=O)c1ccc(OCC)c(OCC)c1	.	.	8.5%	.
O=S(=O)(c1ccccc1)c1cc(O)ccc1O	-10.4%	-3.0%	-14.0%	16.1%
Cc1ccc(OCc2cc(C(=O)N3CCN(CC(=O)NC(C)C)CC3)no2)cn1	-2.1%	26.7µM*	0.0%	-17.1%
Cc1ccc(OCn2ccc(C(=O)NCc3ccn(C)n3)n2)c(C)c1	.	.	-1.4%	.
O=C(c1cn(-c2ccc(Cl)cc2)nn1)N1CCc2ccccc2C1	.	.	7.9%	.
CCCCCCCCOC(=O)C[N+](C)(C)C/C=C(/C)Cl	-3.9%	3.9%	-12.7%	-1.1%
Cc1cc2ccccc2n1CC(=O)N1CCN(CC(=O)N2CCCC2)CC1	.	.	-1.5%	.
CCOC(=O)c1c(N)sc(C(=O)OC)c1C	0.3%	29.9µM*	-20.6%	-27.2%
COc1ccc(C2c3sc(=O)[nH]c3SC3C4CCC(C4)C23)cc1OC (stereo unspecified)	-11.4%	?	-35.0%	-3.8%
CCCc1sc(N2CCCC(C(N)=O)C2)nc1-c1ccccc1 (stereo unspecified)	2.6%	23.8µM*	-0.7%	79.4µM*
CC[C@@]12CCCN3CCc4c(n(c5ccccc45)[C@](O)(C(=O)OC)C1)[C@H]32	12.6µM*!	.	.	0.4%
C/C(=N\NC(=S)NCc1ccccc1)c1ccco1	-12.0%	?	?	-12.0%
CN1CCc2nc(SCC(=O)Nc3ccc(Cl)cc3)c(C#N)cc2C1	.	-4.3%	5.62µM*	-11.0%
COCCCNc1oc(-c2ccccc2)nc1C#N	.	.	-8.0%	.
COc1ccc(-c2nc(-c3ccccc3)ncc2S(C)(=O)=O)cc1	-29.5%	26.7µM*	26.0%	?
Cc1cc(N=Cc2c(O)n(-c3ccc(C)c(C)c3)c(=O)c3ccccc23)no1	-6.4%	.	-23.7%	.
COC(=O)c1ccc(NC(=O)CN2C(=O)CSC2=O)cc1	-2.3%	-10.2%	-8.5%	1.3%
O=C1C2C3C=CC(CNS(=O)(=O)c4ccccc4)(O3)C2C(=O)N1c1ccc(Cl)cc1 (stereo unspecified)	-9.1%	-6.5%	-22.3%	79.4µM*
Cc1ccc(S(=O)(=O)N/N=C2/CCCCC2C2CCCCC2)cc1[N+](=O)[O-] (stereo unspecified)	-4.6%	23.8µM*	-22.0%	?
O=C(Cn1nnc(-c2ccccc2)n1)N1CCC(c2nc3ccccc3s2)CC1	.	.	39.8µM*	.
Cc1cc(S(=O)(=O)N2CCOCC2)ccc1F	-4.6%	29.9µM*	0.0%	-20.8%
CS(=O)(=O)N(CCCC(=O)Nc1ccccc1C(=O)NCC1CCCO1)c1ccccc1 (stereo unspecified)	.	.	20.3%	.
Cc1ccncc1-c1c(C)nn2c1N(Cc1cccc(OC(F)(F)F)c1)CCC2	.	.	-24.4%[176 µM]	.
Nc1nc(NC(=O)c2ccc(F)cc2)ns1	-11.4%	29.9µM*	4.0%	?
SMILES	GCN5L2 inh	PLK1 PBD block	ALOX12 inh	VDR inh
COc1cc(COC(=O)c2ccc(S(=O)(=O)N3CCOCC3)cc2)ccc1OC(F)F	.	.	-0.7%	.
COc1ccccc1-c1cncnc1Nc1ccccc1	?	.	39.8µM*	28.2µM*
CN(CC(=O)Nc1cccc(Cl)c1)S(=O)(=O)c1ccc2c(c1)n(C)c(=O)c(=O)n2C	-1.3%	-7.6%	-0.1%	79.4µM*
COc1cc(C(=S)N2CCC(C)CC2)ccc1O	-5.0%	23.8µM*	?	-23.8%
CCOc1nc(NCCO)nc(Nc2cc(Cl)ccc2OC)n1	0.0%	26.7µM*	1.5%	-14.0%
CC(C)(C)OC(=O)COc1ccc2c(=O)c(-c3ccccc3)coc2c1	.	.	-7.4%	.
CCOc1ccccc1CN1CCN(c2cc(C)nc(N)n2)CC1CCO (stereo unspecified)	.	.	49.5%	.
C=C(C)[C@@H]1CC[C@@H](C)C[C@@H]1O	.	.	14.7%[176 µM]	.
